# BRCA1 expr up: activators of BRCA1 expression; AID 624202; Potency, µM (doses to about 46.1 µM), for the others: at the top dose activation, hits mostly activators; actives 1.1% (n = 380,000); MCF7-BRCA1-FFLuc reporter, luminescence, 48 h; response scale: scaled: vehicle 0%, 10 µM genistein 100%; also: potency is read from the fitted curve at half-maximal effect; nearly all actives have a fitted effect of over 80% in size
#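 Activators of BRCA1 expression were detected as increased firefly luciferase luminescence in engineered MCF7 cells after 48 h compound incubation. Signals were scaled to genistein 10 microM as full activation.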
# D3 antag: blocks the human D3 dopamine receptor; actives 2.5% (n = 360,000); max response, negative = inhibition, %; P35462; AID 652054; D3R cells, DiscoveRx beta-arrestin luminescence, antagonist mode; active compounds read low; in the data active = max response below about -50%; inconclusive = no clear call, values can overlap the other calls; also: % is scaled to controls: 0 for no effect and ±100 for the full control effect
# Target sequence (P35462 whole entry, looked up): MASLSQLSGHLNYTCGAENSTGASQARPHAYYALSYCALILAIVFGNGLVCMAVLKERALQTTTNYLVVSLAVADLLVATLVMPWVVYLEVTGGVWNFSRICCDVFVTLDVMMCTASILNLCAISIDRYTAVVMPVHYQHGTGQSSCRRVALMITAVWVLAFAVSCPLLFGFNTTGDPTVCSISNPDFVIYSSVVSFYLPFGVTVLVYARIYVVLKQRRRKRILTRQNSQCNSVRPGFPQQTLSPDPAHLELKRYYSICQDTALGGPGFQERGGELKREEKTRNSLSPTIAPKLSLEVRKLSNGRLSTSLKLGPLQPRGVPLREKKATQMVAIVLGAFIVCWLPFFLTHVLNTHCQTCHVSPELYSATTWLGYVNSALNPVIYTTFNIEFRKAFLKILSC
#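 Cells plated overnight at 1500 cells/well, then exposed to library compounds with dopamine controls for 90 minutes at 37 degrees C. DiscoveRx reagent added for 30–60 minutes at room temperature; luminescence read, quantitative HTS format.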
# RGS4 inhibitor: inhibitors of human regulator of G protein signaling 4; P49798; Transcreener GDP fluorescence polarization, RGS4-accelerated GTP hydrolysis; Potency, µM (highest dose often 114 µM), inactives show at the top dose activity change, negative = inhibition, actives largely listed as inhibitors; actives 0.039% (n = 390,000); AID 504845; also: potency is read from the fitted curve at half-maximal effect; % is scaled to controls: 0 for no effect and ±100 for the full control effect; nearly all actives have a fitted effect of over 75% in size
# Target sequence (P49798 whole entry, looked up): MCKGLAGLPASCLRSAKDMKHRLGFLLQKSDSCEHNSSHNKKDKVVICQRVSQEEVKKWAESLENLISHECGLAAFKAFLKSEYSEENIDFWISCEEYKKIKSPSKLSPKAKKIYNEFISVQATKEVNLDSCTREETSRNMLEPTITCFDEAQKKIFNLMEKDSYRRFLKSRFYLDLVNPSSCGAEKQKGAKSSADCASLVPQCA
#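 MLSMR compounds (23 nl, pin-transferred) preincubated 10 min at room temperature with a 500nM (2x) first reagent, then RGS4 at 900nM (2x) plus Transcreener GDP mix added; fluorescence polarization (620/688 nm) read before and after 90 min at 30 °C.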
# D3 ag: activates the human D3 dopamine receptor; D3R DiscoveRx beta-arrestin cells, luminescence, 90 min; max activation, %; actives 0.58% (n = 410,000); in the data active = max activation above about 30%; also: 0% is about no effect
#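 Agonist-mode cell screen: cells plated at 1500/well and incubated overnight at 37 °C, then exposed to library compounds for 90 min at 37 °C. Detection reagent was added for 30–60 min at room temperature, and luminescence was read.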
# B2AR arrestin: recruits beta-arrestin to the human beta2-adrenergic receptor | P07550 | beta-arrestin recruitment to beta2AR, cell-based reporter | Potency, µM (series often up to 46.1 µM), without a hit: top-dose activation, most hits filed as activators | actives 0.02% (n = 330,000);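 also: potency is read from the fitted curve at half-maximal effect; 0% = DMSO controls and full agonism = EC100 isoproterenol or metaproterenol; nearly all actives have a fitted effect of over 65% in size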
# PTHR1 agonist: activates the human parathyroid hormone receptor PTHR1 | AID 743266 | actives 0.075% (n = 410,000) | Potency, µM (series often up to 115 µM), without a hit: top-dose activation, actives largely listed as activators | HEK293 GP2 PTHR1 cells, GloSensor cAMP luminescence, 1 h | Q03431; also: potency is read from the fitted curve at half-maximal effect; nearly all actives have a fitted effect of over 55% in size
#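 HEK-293-derived GP2 cells expressing PTHR1 and a GloSensor cAMP reporter, 3,000/well, plated overnight, given luciferin plus IBMX (each 0.5 mM as added) for 1 h at 37 °C, then compound for 1 h at 37 °C. Luminescence was read after 15 min at room temperature.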
# * hit, by the source's call; i = inactive; ? = inconclusive; . = no result shown; [ ] = another dose, or the depositor's remark. In the library only some 3.7% were active in any assay of this set; here they are far more common. Unless noted, calls follow the shape of the dose curve; as a rule, active = well fitted curve in the direction sought with a large enough effect; inconclusive = small, poorly fitted or top-dose-only effect, or another doubt; inactive = no such curve, though single readings can be large; an effect the other way counts as inactive or inconclusive.
SMILES,BRCA1 expr up,D3 antag,RGS4 inhibitor,D3 ag,B2AR arrestin,PTHR1 agonist
Cc1ccc([C@@H]2CC(=O)[C@@H]3CN(S(=O)(=O)c4ccc(C)cc4)[C@H](c4ccccc4)C[C@@H]3N2S(=O)(=O)c2ccc(C)cc2)cc1,15%,-22,.,0,.,-20%
CCOC(=O)CNS(=O)(=O)c1cc(-c2nn(C)c(=O)c3ccccc23)ccc1C,-13%,2,1%,4,0%,i
O=C1c2cccc3c([N+](=O)[O-])ccc(c23)C(=O)N1c1ccc(Cl)cn1,-91%,?,10%,-36,-3%,-29%
CCOc1cc(C(=O)N(CC)CC(=O)Nc2ccc3c(c2)OCCO3)ccc1OC,4%,4,13%,4,0%,-11%
COc1ccccc1OCCCCN1CCN(c2ccccc2OC)CC1,-28%,-81*,-13%,3,0%,-14%
C[C@@H]1CN([C@@H](C)CO)C(=O)CCCn2nncc2CO[C@H]1CN(C)C(=O)c1ccccc1,8%,-25,.,0,.,-12%
COc1ccc([C@H]2/C=C\CN(S(=O)(=O)/C=C/c3ccccc3)[C@@H](C)C(=O)N2Cc2ccc(F)cc2)cc1,-15%,7,6%,40*,.,i
Cc1ccc(NC(=O)CCN2C(=O)C3CCCCC3C2=O)c(O)c1 (stereo not drawn),-7%,9,-6%,6,0%,i
COc1cccc(NC(=O)CSc2nc3ccccc3cc2Cc2ccccc2)c1,-41%,-52*,17%,1,0%,i
O=C(OCc1cnc(Cl)s1)c1ccccc1Cl,-1%,-1,-19%,2,0%,i
COc1ccccc1NC(=O)Nc1nc(C(N)C2CCCCC2)cs1 (stereo not drawn),-25%,?,.,-17,.,-23%
CCc1ccc(NC(=O)CSc2ccc(-c3ccccn3)nn2)cc1,-35%,1,28%,-3,-1%,-25%
O=C(NCCN1CCN(c2cccc(Cl)c2)CC1)c1ccc(CSc2nc3ccncc3[nH]2)cc1,-58%,-21,-11%,49*,0%,-33%
CN(C(=O)c1cccc(NC(=O)Cc2ccc(NC(=O)C3CCN(C(=O)c4ccccc4)CC3)cc2)c1)C1CCC1,2%,8,-13%,-15,.,-1%
Cc1cc(F)ccc1-c1cc(C(=O)NC2CCCCC2)[nH]n1,85%,-83*,.,-22,.,-15%
Clc1cc(Br)ccc1OCCCNCc1ccccc1,-53%,-88*,6%,-11,-1%,-23%
COc1ccc(-c2[nH]ncc2CN(CC2CCC(=O)N2)C(C)C)cc1F (stereo not drawn),-8%,6,?,5,0%,-5%
CCOc1cccc(-c2csc(C3COc4ccccc4O3)n2)c1 (stereo not drawn),5µM*,-19,-4%,-2,0%,i
O=C(NNC(=O)C1CC=CCC1)c1cccc(Br)c1 (stereo not drawn),2%,-13,-9%,8,.,-8%
Cc1nnc(NC(=O)C2CCN(C(=O)c3ccsc3)CC2)s1,-6%,.,-9%,.,.,.
Oc1ccc(-c2ccccc2)cc1CN1CCCCCC1,4%,-93*,-10%[56.9 µM],-18,-1%,i
Cc1ccc(C(=O)C2CCN(CC(=O)Nc3ccc(N(C)C)cc3)CC2)cc1,4%,-82*,-28%,-63,0%,-5%
Cc1csc(SCC(=O)Nc2nc3ccccc3s2)n1,2.8µM*,39,-18%,6,0%,-17%[57.5 µM]
COc1ccccc1/C=C/C(=O)NCC(=O)N/N=C/c1cc(Br)ccc1OC,-65%,-71*,-11%,-22,0%,i
CC(=O)N1N=C(N)SC1c1ccc(Cl)c(Cl)c1 (stereo not drawn),-4%,-1,.,2,.,-18%
SMILES,BRCA1 expr up,D3 antag,RGS4 inhibitor,D3 ag,B2AR arrestin,PTHR1 agonist
Cc1ccc2nc(-c3ccc(NC(=O)CN4CCN(C(=O)c5ccco5)CC4)cc3)sc2c1,48%,1,?,36*,0%,-35%[57.5 µM]
CNC[C@@H]1OCc2ccccc2-c2ccccc2C(=O)N([C@@H](C)CO)C[C@@H]1C,3%,2,.,-2,.,-6%
COc1ccc(OC)c(CN2CCN(c3ccccc3OC)CC2)c1,-35%,-92*,-34%,-55,0%,-16%
CCn1c(NCc2cccc(Cl)c2)nc2ccccc21,.,.,-3%,-26,.,i
CCCc1ccc(OCC(O)CN2CCc3ccccc3C2)cc1 (stereo not drawn),-4%,-94*,-11%,-19,0%,-10%
CCc1ccc(C2=NN(CCC(=O)NCCc3ccc(OC)c(OC)c3)C(=O)CC2)cc1,.,.,-4%,6,.,i
C#CCNC(=O)C1=C[C@@H](c2ccc(C(F)(F)F)cc2)C[C@@H](OCCCCO)O1,-10%,-52*,-4%,-2,0%,i
CCN(CC)c1ccc(N=Cc2ccc(N(CC)CC)cc2O)cc1,-66%,-19,?,-8,0%,-55%
COc1ccc(-c2onc(C)c2C)cc1S(=O)(=O)NC1CCC(C)CC1 (stereo not drawn),.,.,6%,13,.,-14%
Cc1ccc(C(=O)N(C)CC(=O)Nc2cccc(C)c2C)o1,-5%,9,3%,-2,0%,i
CC(C)NS(=O)(=O)c1ccc(OCC(=O)Nc2cccc(F)c2)cc1,8%,1,11%,14,0%,-43%
COc1ccc(NC(=O)C(Cl)=C(Cl)Cl)cn1,-88%,6,2%,7,0%,i
COc1ccc([N+](=O)[O-])cc1NC(=O)CCN1CCN(c2ccccc2OC)CC1,-36%,-76*,-20%,6,0%,-10%
O=C(Cc1ccc(F)cc1)Nc1nccs1,5%,-18,25%,-4,-2%,-18%
O=C1/C(=C/c2ccccc2[N+](=O)[O-])COc2ccccc21,-90%,-71*,-34%,-12,0%,-85%
c1cncc(-c2nn3c(Cn4nnc5ccccc54)nnc3s2)c1,4%,19,-16%,51*,0%,i
COc1ccc(CC(=O)OCC(=O)Nc2cccc(C(C)=O)c2)cc1OC,-16%,11,-14%,-5,0%,i
CCC(NC(=O)CC[C@H]1O[C@@H](n2cc(C)c(=O)[nH]c2=O)C[C@@H]1O)c1ccccc1 (stereo partly drawn),6%,2,-8%,10,0%,i
CCOc1ccc(C(C)=O)cc1CN1C(=O)NC2(CCCCCCC2)C1=O,-16%,3,-12%,5,0%,-21%
O=C(c1ccc(NC2=NC3CS(=O)(=O)CC3S2)cc1)N1CCN(c2ccc(F)cc2)CC1 (stereo not drawn),0%,-7,20%,5,0%,i
Cc1cccc(C)c1C(O)c1ncc(-c2cccc3ccccc23)[nH]1 (stereo not drawn),8%,-76*,.,1,.,-4%
